In PMC8384837, “Expanding the binding specificity for RNA recognition by a PUF domain” one finds binding signal data, which are given here for eight sequences.

Chain of PUM1 PUF domain R3-LWR (Q14671 828-1176 C935L/R936W/Q939R): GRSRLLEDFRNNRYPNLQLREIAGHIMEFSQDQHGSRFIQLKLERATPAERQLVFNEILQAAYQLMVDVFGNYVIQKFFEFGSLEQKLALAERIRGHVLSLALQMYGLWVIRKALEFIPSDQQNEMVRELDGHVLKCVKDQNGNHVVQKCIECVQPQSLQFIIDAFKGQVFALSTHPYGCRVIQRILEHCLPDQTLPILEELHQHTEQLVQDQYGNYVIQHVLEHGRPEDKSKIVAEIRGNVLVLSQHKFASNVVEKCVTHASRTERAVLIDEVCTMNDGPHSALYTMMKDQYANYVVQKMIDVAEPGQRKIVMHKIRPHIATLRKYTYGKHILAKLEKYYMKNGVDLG

The target of the first experiment is PUM1 PUF domain R5-FHS (Homo sapiens, UniProt Q14671 828-1176, C1007F;R1008H;Q1011S). Nature of the experiment: yeast three-hybrid, YBZ-1, SC-Leu-His + 0.5 mM 3-AT, 4 days. The conditions noted are these: tags: N-Gal4 AD-HA kept; label: inside an RPR1-promoter hybrid RNA with tandem MS2 sites; ssRNA. Summed up: (§1)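 The interaction score is the log change in variant frequency from input to selection. Scores were computed in log2 with a pseudocount of 1 for absent variants, using Illumina sequencing of PCR-amplified repeat regions. The input came from four days on SC-Leu and the selection from four days on SC-Leu-His + 0.5 mM 3-AT. The cells were strain YBZ-1 (LexA–MS2 coat fusion, HIS3 reporter) co-expressing Pumilio-1 PUF domain libraries and matching RNA elements from a centromeric plasmid.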
Chain of PUM1 PUF domain R5-FHS (Q14671 828-1176 C1007F/R1008H/Q1011S): as the sequence (Q14671 828-1176 C935L/R936W/Q939R) above, with L108C, W109R, R112Q, C180F, R181H, Q184S counted along it
Turning to “GGCUAGAACUAGUGGAUCCCCCGGCGCCCGGCGGCUCGAGCCCGGGUAAGUGUUAAUAGUCUGCAUGCCGCCGGGCGCCAUGCCUGCAGGUCGACUCUAGAAAACAUG”, the binding signal was 0.94 log2 enrichment (interaction score).

As for “GGCUAGAACUAGUGGAUCCCCCGGCGCCCGGCGGCUCGAGCCCGGGUAAGUGUCAAUAGUCUGCAUGCCGCCGGGCGCCAUGCCUGCAGGUCGACUCUAGAAAACAUG”, the binding signal was 1.75 log2 enrichment (interaction score).

“GGCUAGAACUAGUGGAUCCCCCGGCGCCCGGCGGCUCGAGCCCGGGUAAGUGUAAAUAGUCUGCAUGCCGCCGGGCGCCAUGCCUGCAGGUCGACUCUAGAAAACAUG”: the binding signal was 2.12 log2 enrichment (interaction score).

As for “GGCUAGAACUAGUGGAUCCCCCGGCGCCCGGCGGCUCGAGCCCGGGUAAGUGUGAAUAGUCUGCAUGCCGCCGGGCGCCAUGCCUGCAGGUCGACUCUAGAAAACAUG”, the binding signal is 2.39 log2 enrichment (interaction score).

The next experiment has as its target PUM1 PUF domain R3-LWR (Homo sapiens, UniProt Q14671 828-1176, C935L;R936W;Q939R). Described as above. Particulars: tags: N-Gal4 AD-HA kept; label: inside an RPR1-promoter hybrid RNA with tandem MS2 sites; ssRNA. Summed up:
as §1
In the case of “GGCUAGAACUAGUGGAUCCCCCGGCGCCCGGCGGCUCGAGCCCGGGUAAGUGUAAUUAGUCUGCAUGCCGCCGGGCGCCAUGCCUGCAGGUCGACUCUAGAAAACAUG”, the binding signal is 4.17 log2 enrichment (interaction score).

Regarding “GGCUAGAACUAGUGGAUCCCCCGGCGCCCGGCGGCUCGAGCCCGGGUAAGUGUAAAUAGUCUGCAUGCCGCCGGGCGCCAUGCCUGCAGGUCGACUCUAGAAAACAUG”, the binding signal is 2.03 log2 enrichment (interaction score).

For “GGCUAGAACUAGUGGAUCCCCCGGCGCCCGGCGGCUCGAGCCCGGGUAAGUGUAAGUAGUCUGCAUGCCGCCGGGCGCCAUGCCUGCAGGUCGACUCUAGAAAACAUG”, the binding signal is 5.5 log2 enrichment (interaction score).

The target in a further experiment is PUM1 PUF domain R3-LWA (Homo sapiens, UniProt Q14671 828-1176, C935L;R936W;Q939A). The experiment is described as above. The conditions noted are these: tags: N-Gal4 AD-HA kept; label: inside an RPR1-promoter hybrid RNA with tandem MS2 sites; ssRNA. In short, it runs like this: as §1
Chain of PUM1 PUF domain R3-LWA (Q14671 828-1176 C935L/R936W/Q939A): as the sequence (Q14671 828-1176 C935L/R936W/Q939R) above, with R112A counted along it
As for “GGCUAGAACUAGUGGAUCCCCCGGCGCCCGGCGGCUCGAGCCCGGGUAAGUGUAAUUAGUCUGCAUGCCGCCGGGCGCCAUGCCUGCAGGUCGACUCUAGAAAACAUG”, the binding signal was 4.71 log2 enrichment (interaction score).

Consider “GGCUAGAACUAGUGGAUCCCCCGGCGCCCGGCGGCUCGAGCCCGGGUAAGUGUAAAUAGUCUGCAUGCCGCCGGGCGCCAUGCCUGCAGGUCGACUCUAGAAAACAUG”, for which the binding signal was 2.61 log2 enrichment (interaction score).

Consider “GGCUAGAACUAGUGGAUCCCCCGGCGCCCGGCGGCUCGAGCCCGGGUAAGUGUAAGUAGUCUGCAUGCCGCCGGGCGCCAUGCCUGCAGGUCGACUCUAGAAAACAUG”, for which the binding signal was 5.58 log2 enrichment (interaction score).

Another experiment deals with PUM1 PUF domain R4-ARC (Homo sapiens, UniProt Q14671 828-1176, N971A;H972R;Q975C). Described as above. The conditions noted are these: tags: N-Gal4 AD-HA kept; label: inside an RPR1-promoter hybrid RNA with tandem MS2 sites; ssRNA. In short, it runs like this: as §1
Chain of PUM1 PUF domain R4-ARC (Q14671 828-1176 N971A/H972R/Q975C): as the sequence (Q14671 828-1176 C935L/R936W/Q939R) above, with L108C, W109R, R112Q, N144A, H145R, Q148C counted along it
Turning to “GGCUAGAACUAGUGGAUCCCCCGGCGCCCGGCGGCUCGAGCCCGGGUAAGUGUAAAUAGUCUGCAUGCCGCCGGGCGCCAUGCCUGCAGGUCGACUCUAGAAAACAUG”, the binding signal was 5.53 log2 enrichment (interaction score).

Consider “GGCUAGAACUAGUGGAUCCCCCGGCGCCCGGCGGCUCGAGCCCGGGUAAGUGUAUAUAGUCUGCAUGCCGCCGGGCGCCAUGCCUGCAGGUCGACUCUAGAAAACAUG”, for which the binding signal was 1.56 log2 enrichment (interaction score).

In the case of “GGCUAGAACUAGUGGAUCCCCCGGCGCCCGGCGGCUCGAGCCCGGGUAAGUGUACAUAGUCUGCAUGCCGCCGGGCGCCAUGCCUGCAGGUCGACUCUAGAAAACAUG”, the binding signal was 0.97 log2 enrichment (interaction score).

In the next experiment the target is PUM1 PUF domain R3-GWA (Homo sapiens, UniProt Q14671 828-1176, C935G;R936W;Q939A). The description is as above. The conditions noted are these: tags: N-Gal4 AD-HA kept; label: inside an RPR1-promoter hybrid RNA with tandem MS2 sites; ssRNA. Summed up: as §1
Chain of PUM1 PUF domain R3-GWA (Q14671 828-1176 C935G/R936W/Q939A): as the sequence (Q14671 828-1176 C935L/R936W/Q939R) above, with L108G, R112A counted along it
On to “GGCUAGAACUAGUGGAUCCCCCGGCGCCCGGCGGCUCGAGCCCGGGUAAGUGUAAUUAGUCUGCAUGCCGCCGGGCGCCAUGCCUGCAGGUCGACUCUAGAAAACAUG”, for which the binding signal is 1.14 log2 enrichment (interaction score).

Consider “GGCUAGAACUAGUGGAUCCCCCGGCGCCCGGCGGCUCGAGCCCGGGUAAGUGUAAAUAGUCUGCAUGCCGCCGGGCGCCAUGCCUGCAGGUCGACUCUAGAAAACAUG”, for which the binding signal was 3.32 log2 enrichment (interaction score).

On to “GGCUAGAACUAGUGGAUCCCCCGGCGCCCGGCGGCUCGAGCCCGGGUAAGUGUAAGUAGUCUGCAUGCCGCCGGGCGCCAUGCCUGCAGGUCGACUCUAGAAAACAUG”, for which the binding signal was 2.87 log2 enrichment (interaction score).
